ASK1 primary: human ASK1 kinase inhibition, primary screen; Q99683; AlphaScreen MKK6 phosphorylation by ASK1, luminescence; inhibition, % at 7.44 µM; 22,000 compounds, 0.99% hits; AID 1159602; in the data active = inhibition above about 35%;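 note: 0% = median of compound wells and 100% = no enzyme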
ULK1 primary: blocks human autophagy kinase ULK1; AID 1259251; inhibition, % at 5.96 µM; AlphaScreen Atg13 phosphorylation by ULK1, luminescence; 30,000 compounds, 1.9% hits; in the data active = inhibition above about 43%;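 note: 0% = median of compound wells and 100% = no enzyme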
Target sequence (O75385 whole entry, looked up): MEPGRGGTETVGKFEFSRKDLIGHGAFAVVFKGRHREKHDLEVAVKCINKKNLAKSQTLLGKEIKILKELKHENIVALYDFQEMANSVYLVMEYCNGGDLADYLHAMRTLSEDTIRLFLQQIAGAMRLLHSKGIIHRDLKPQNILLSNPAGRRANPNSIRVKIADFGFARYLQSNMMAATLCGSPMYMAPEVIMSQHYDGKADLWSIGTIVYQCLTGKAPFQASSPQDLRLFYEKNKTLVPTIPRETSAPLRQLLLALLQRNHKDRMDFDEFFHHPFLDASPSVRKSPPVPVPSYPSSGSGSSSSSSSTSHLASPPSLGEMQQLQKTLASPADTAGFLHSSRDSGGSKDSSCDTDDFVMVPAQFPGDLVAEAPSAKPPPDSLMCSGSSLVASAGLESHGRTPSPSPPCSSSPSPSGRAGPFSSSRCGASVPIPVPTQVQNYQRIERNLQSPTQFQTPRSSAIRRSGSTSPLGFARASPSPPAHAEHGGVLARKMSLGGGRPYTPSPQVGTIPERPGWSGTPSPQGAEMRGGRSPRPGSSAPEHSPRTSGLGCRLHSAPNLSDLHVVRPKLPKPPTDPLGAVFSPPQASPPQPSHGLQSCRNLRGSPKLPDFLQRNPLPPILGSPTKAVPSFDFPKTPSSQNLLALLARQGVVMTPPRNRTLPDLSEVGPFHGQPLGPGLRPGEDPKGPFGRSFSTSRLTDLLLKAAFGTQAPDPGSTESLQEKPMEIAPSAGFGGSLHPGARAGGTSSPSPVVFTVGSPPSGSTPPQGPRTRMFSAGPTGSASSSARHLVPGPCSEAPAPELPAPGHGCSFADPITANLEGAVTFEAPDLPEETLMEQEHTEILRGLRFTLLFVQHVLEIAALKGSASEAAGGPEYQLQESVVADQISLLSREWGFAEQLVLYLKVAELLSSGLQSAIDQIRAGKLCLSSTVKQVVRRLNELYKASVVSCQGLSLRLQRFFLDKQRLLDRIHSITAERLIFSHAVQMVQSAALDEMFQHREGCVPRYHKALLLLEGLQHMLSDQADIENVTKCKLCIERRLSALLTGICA
AlphaScreen intf: AlphaScreen optical interference dose response, ASK1 counter-screen. shares compounds with ASK1 primary. IC50, µM. 220 compounds, 20% hits. AlphaScreen TruHits beads, signal interference counterscreen;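 active = IC50 of 10 µM or lower in the counterscreen; inactive = IC50 above 10 µM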;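 note: loss of AlphaScreen light from TruHits beads alone with no ASK1 enzyme present; potency of signal reduction so a low IC50 flags an assay artifact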
Starred values were filed as active, the others as inactive; i = inactive; nt = no result shown. An excerpt weighted towards active compounds, which were near 2.5% of everything screened.

SMILES	ASK1 primary	ULK1 primary	AlphaScreen intf
COc1cc2nc(Nc3nc4ccccc4n3C)nc(Nc3ccc(N4CCOCC4)cc3)c2cc1OC	67*	-13	i
COc1cc2nc(-c3ccc(C(N)=O)cc3)nc(NCc3cccc(C(F)(F)F)c3)c2cc1OC	-1	-14	nt
C/C(CC(=O)NCc1ccco1)=N\NC(=O)c1ccc(Br)cc1	nt	9	nt
O=C(Cc1ccccc1)Nc1cnn(-c2cccc(C(=O)NN3CCOCC3)c2)c1	-2	4	nt
COc1cc2nc(Nc3ccc(-n4ccnc4)cc3)nc(Nc3ccc4c(c3)OCO4)c2cc1OC	49*	-162	>20
O=C(Cc1cn(-c2ccc(Nc3ccc(-n4ccnc4)cc3)nn2)c2ccccc12)NCCOc1ccccc1	12	10	nt
c1ccc(OCCNc2nc(Nc3ccc4ncccc4c3)nc3nc[nH]c23)cc1	10	28	nt
Oc1ccc(CCNc2nc(N3CCN(c4ccccn4)CC3)nc3c2ncn3-c2ccsc2)cc1	39*	2	>21
c1ccc(CN2CCC(Nc3nc(Nc4ccc(N5CCOCC5)cc4)nc4c3ncn4-c3ccccc3)CC2)cc1	32	7	nt
O=C1C(=O)c2ncccc2-c2cccnc21	nt	38	nt
c1ccc(Oc2ccc(Nc3nc(N4CCc5ccccc5C4)nc4c3ncn4-c3ccccc3)cc2)cc1	46*	11	>20
O=C(Nc1ccc(N2CCOCC2)cc1)c1csc(Nc2ccncn2)n1	-14	42	nt
CN1CCN(c2ncn(-c3ccc(Nc4nccc(-c5cc(C#N)cc(N6CCC(O)CC6)c5)n4)cc3)n2)CC1	41*	-51	>19
O=C1CCCN1CCn1cnc2c(NCc3ccccc3)nc(Nc3ccc(-n4ccnc4)cc3)nc21	-13	2	nt
CC(C)n1cnc2c(NCc3cccc(C(F)(F)F)c3)nc(Nc3ccccc3)nc21	6	-25	nt
COc1cc2nc(NCc3cccnc3)nc(Nc3ccc(N4CCOCC4)cc3)c2cc1OC	21	17	nt
c1ccc(N2CCN(c3nc(Nc4ccc(N5CCOCC5)cc4)c4ncn(-c5ccsc5)c4n3)CC2)nc1	45*	-3	>20
OCCNc1nc(Nc2ccc3ncccc3c2)nc2c1ncn2Cc1ccc(C(F)(F)F)cc1	-2	7	nt
COc1ccc(N2CCOCC2)cc1Nc1cc(Nc2ccccn2)c(C(F)(F)F)cn1	20	17	nt
Cc1n[nH]c(C)c1-c1ccc2cnc(Nc3ccc(-n4cnc(N5CCOCC5)n4)cc3)nc2c1	-51	-7	nt
CN(C)c1cccc(Nc2nc3ccc(C(=O)NC4CCN(Cc5ccccc5)CC4)cc3s2)c1	27	27	nt
Cc1n[nH]c(C)c1-c1cc(F)cc(-c2ccnc(Nc3ccc(-n4cnc(N5CCOCC5)n4)cc3)n2)c1	48*	13	>19
FC(F)(F)c1ccc(Cn2cnc3c(Nc4ccc(N5CCOCC5)cc4)nc(Nc4ccccc4)nc32)cc1	23	-16	nt
CC(=O)Nc1ccc(O)cc1	nt	-2	nt
Nc1nc(NCc2nc3ccccc3[nH]2)cc(N2CCN(c3ccccn3)CC2)n1	-18	-5	nt
SMILES	ASK1 primary	ULK1 primary	AlphaScreen intf
CCNc1nc(Nc2ccc(NC(C)=O)cc2)c2ncn(-c3ccsc3)c2n1	13	12	nt
Nc1ccnc(N2CCN(Cc3ccc4c(c3)OCO4)CC2)n1	5	8	nt
CC(C)n1cnc2c(Nc3ccc(Oc4ccccc4)cc3)nc(N3CCOCC3)nc21	42*	17	>20
FC(F)(F)c1ccc(Cn2cnc3c(Nc4ccc5c(c4)OCO5)nc(Nc4nccc5ccccc45)nc32)cc1	-16	2	nt
O=C(NCc1cccc(C(F)(F)F)c1)c1ccnc(Nc2cnccn2)c1	14	0	nt
Cc1nc(-c2ccc3cnc(Nc4ccc(-n5cnc(N6CCOCC6)n5)cc4)nc3c2)n[nH]1	-21	19	nt
CC(=O)Nc1ccc(Nc2nc(Nc3cccc(N(C)C)c3)nc3nc[nH]c23)cc1	16	19	nt
NC(=O)c1ccc(-c2cc(C(=O)NCc3nc4ccccc4[nH]3)ccn2)cc1	-1	3	nt
c1ccc(-n2cnc3c(NC4CC4)nc(N4CCC(N5CCOCC5)CC4)nc32)cc1	10	-2	nt
O=C1CCCN1CCn1cnc2c(Nc3ccccc3)nc(Nc3ccccc3)nc21	1	4	nt
COc1cc(N2CCN(C)CC2)ccc1Nc1cc(Nc2ccccc2-c2ncccn2)c(C(F)(F)F)cn1	38*	53*	i
O=C1CCCN1CCCNc1nc(Nc2ccc(-n3ccnc3)cc2)nc2c1ncn2-c1ccsc1	47*	25	>20
Cn1c(Nc2ncc(C(=O)Nc3ccccc3)s2)nc2ccccc21	-34	7	nt
Cc1ccc(-c2ncn(-c3ccc(Nc4nccc(-c5cncc(N6CCOCC6)c5)n4)cc3)n2)cn1	41*	3	>19
CN(C)c1cccc(Nc2cc(Nc3ccccc3)ncn2)c1	37*	-1	>22
O=C1CCCN1CCCNc1nc(Nc2ccccc2)c2[nH]cnc2n1	19	4	nt
Fc1cc(-c2ccnc(Nc3ccc(-n4cnc(N5CCOCC5)n4)cc3)n2)cc(N2CCOCC2)c1	24	5	nt
CCCNc1nc(N2CCN(c3ccccn3)CC2)nc2c1ncn2C(C)C	15	-4	nt
COc1ccccc1/C=N/Nc1nc(-c2ccccc2)cc(=O)[nH]1	nt	1	nt
c1ccc(CN2CCC(Nc3nc(Nc4ccccc4)nc4c3ncn4-c3ccsc3)CC2)cc1	17	4	nt
c1cnn(Cc2ccc(Nc3nccc(-c4cncc(N5CCOCC5)c4)n3)cc2)c1	-4	30	nt
c1ccc(CN2CCC(Nc3nc(N4CCN(Cc5ccc6c(c5)OCO6)CC4)nc4c3ncn4C3CCCCC3)CC2)cc1	36*	9	8.7*
COc1ccc(CCNc2nc(Nc3cccc(N(C)C)c3)nc3c2ncn3Cc2ccc(C(F)(F)F)cc2)cc1	30	22	nt
Cc1cc(NCCOc2ccccc2)nc(Nc2cccc(N(C)C)c2)n1	57*	9	6*
CCN(CC)c1nc(NCCO)nc(Nc2ccc(C(F)(F)F)cc2)n1	6	5	nt
SMILES	ASK1 primary	ULK1 primary	AlphaScreen intf
COc1cc2nc(Nc3ccc(N4CCOCC4)cc3)nc(Nc3ccc4c(c3)OCO4)c2cc1OC	54*	-1	4.8*
FC(F)(F)c1ccc(Cn2cnc3c(Nc4ccc(N5CCOCC5)cc4)nc(N4CCN(c5ccccn5)CC4)nc32)cc1	38*	-11	>20
FC(F)(F)c1ccc(Cn2cnc3c(NCc4ccccc4)nc(-c4ccc(N5CCOCC5)nc4)nc32)cc1	45*	2	>20
CC(C)n1cnc2c(Nc3ccc(N4CCOCC4)cc3)nc(Nc3ccc4ncccc4c3)nc21	12	29	nt
Oc1ccc(CCNc2ncnc3nc(N4CCN(Cc5ccc6c(c5)OCO6)CC4)[nH]c23)cc1	41*	13	i
CCOc1ccc2c(c1)CC(C(=O)Nc1ccc(-c3cn[nH]c3N)cc1)NC2 (stereo not drawn)	9	1	nt
COc1ccc(-c2nc3ncnc(Nc4cc(OC)c(OC)c(OC)c4)c3[nH]2)cn1	45*	6	>18
COc1ccc(-c2ccc(Nc3nccc(-c4cc(C#N)cc(N5CCOCC5)c4)n3)cc2)cn1	-2	-4	nt
CCCNc1nc(Nc2ccc(N3CCOCC3)cc2)nc2c1ncn2C1CCCCC1	51*	17	>20
CNC(=O)c1ncccc1Nc1cc(Nc2ccc3[nH]ncc3c2)ncc1C(F)(F)F	5	24	nt
Cn1cc(-c2ccc3cnc(Nc4ccc(-n5cnc(N6CCOCC6)n5)cc4)nc3c2)cn1	48*	56*	>19

From PubChem
